This passage reports outcome and AC50 results from PubChem BioAssay (EPA / NIEHS).

Conditions in all cases: mRNA level, 48 h; actives raise or lower the signal
Read-out in one test: CYP2C8 (gene 1558)
Nature of the test: LTEA_HepaRG_CYP2C8: Life Technologies and Expression Analysis (LTEA) Assay for CYP2C8 using HepaRG (AID 2283483). In short, it runs like this:
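HepaRG (human liver line), 48 h chemical exposure, 8-pt half-log series from 100 uM, 0.5% DMSO vehicle. Readout: CYP2C8 transcript by qRT-PCR, housekeeping-normalized. Bidirectional fit vs DMSO baseline.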

Read-out in a further test: CYP2E1 (gene 1571)
Nature of the test: LTEA_HepaRG_CYP2E1: Life Technologies and Expression Analysis (LTEA) Assay for CYP2E1 using HepaRG (AID 2283485). Put shortly: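 Assay uses 48 h exposure of HepaRG hepatic cells, eight concentrations to 100 uM. Expression of CYP2E1 is quantified by TaqMan qRT-PCR with ACTB, GAPDH and POLR2A normalization; curves fitted in both directions relative to vehicle.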

Read-out in another test: CYP4A11 (gene 1579)
Nature of the test: LTEA_HepaRG_CYP4A11: Life Technologies and Expression Analysis (LTEA) Assay for CYP4A11 using HepaRG (AID 2283486). In short, it runs like this: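 Differentiated HepaRG cells, serum-free induction medium, exposed 48 h in duplicate to 8-point half-log series from 100 uM in 0.5% DMSO. CYP4A11 mRNA measured by qRT-PCR, normalized to ACTB, GAPDH, POLR2A; bidirectional fit versus DMSO.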

Read-out in test [1]: Cytochrome P450 3A4 (Homo sapiens) (UniProt P08684)
Nature of the test: LTEA_HepaRG_CYP3A4: Life Technologies and Expression Analysis (LTEA) Assay for CYP3A4 using HepaRG (AID 2283487). Put shortly:
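HepaRG, 48 h exposure, 8-pt CRC from 100 uM (half-log), 0.5% DMSO, duplicates; serum-free induction medium. Readout: CYP3A4 mRNA, qRT-PCR, ACTB/GAPDH/POLR2A normalization. Bidirectional fit vs DMSO.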

Read-out in test [2]: DNA damage-inducible transcript 3 (DDIT3), DDIT3 (gene 1649)
Nature of the test: LTEA_HepaRG_DDIT3: Life Technologies and Expression Analysis (LTEA) Assay for DNA damage-inducible transcript 3 (DDIT3) using HepaRG (AID 2283488). Put shortly:
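Eight-point concentration-response (100 uM highest, half-log dilutions) in HepaRG, 48 h, duplicate wells. Endpoint: qRT-PCR mRNA, normalized (ACTB, GAPDH, POLR2A), bidirectional fitting with DMSO as baseline.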

Read-out in test [3]: Pro-epidermal growth factor (Homo sapiens) (UniProt P01133)
Nature of the test: LTEA_HepaRG_EGF: Life Technologies and Expression Analysis (LTEA) Assay for Epidermal growth factor (EGF) using HepaRG (AID 2283489). In short, it runs like this:
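Differentiated human HepaRG cells, plated 48 h then switched to serum-free induction medium, were exposed for 48 h to test chemicals (8-point half-log series, top 100 uM, 0.5% DMSO). EGF mRNA was quantified by qRT-PCR, normalized to ACTB, GAPDH, POLR2A.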

Read-out in test [4]: Early growth response protein 1 (EGR1) transcription factor, EGR1 (gene 1958)
Nature of the test: LTEA_HepaRG_EGR1: Life Technologies and Expression Analysis (LTEA) Assay for Early growth response protein 1 (EGR1) transcription factor using HepaRG (AID 2283490). In short, it runs like this:
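HepaRG, 48 h exposure, 8-pt half-log series from 100 uM, 0.5% DMSO vehicle; EGR1 transcript by TaqMan qRT-PCR (Fluidigm array), housekeeping-normalized; bidirectional fit relative to DMSO baseline.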

Read-out in test [5]: Cytochrome P450 3A7 (Homo sapiens) (UniProt P24462)
The test is described as follows: LTEA_HepaRG_CYP3A7: Life Technologies and Expression Analysis (LTEA) Assay for CYP3A7 using HepaRG (AID 2283492). In short, it runs like this:
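HepaRG cells plated 48 h, then dosed in serum-free induction medium for 48 h at 8 concentrations (top 100 uM, half-log steps, 0.5% DMSO). CYP3A7 mRNA by qRT-PCR, normalised to ACTB/GAPDH/POLR2A; bidirectional fit versus DMSO.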

Read-out in another test: CYP3A5 (gene 1577)
The test is described as follows: LTEA_HepaRG_CYP3A5: Life Technologies and Expression Analysis (LTEA) Assay for CYP3A5 using HepaRG (AID 2283493). Put shortly: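 Readout was CYP3A5 mRNA by qRT-PCR. HepaRG cultures were exposed for 48 h in serum-free induction medium to chemicals at up to 100 uM, and responses were fitted in both directions relative to DMSO vehicle.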

Read-out in test [6]: Fatty Acid-Binding Protein 1 (FABP1), FABP1 (gene 2168)
The test is described as follows: LTEA_HepaRG_FABP1: Life Technologies and Expression Analysis (LTEA) Assay for Fatty Acid-Binding Protein 1 (FABP1) using HepaRG (AID 2283494). In short, it runs like this:
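qRT-PCR readout of FABP1 transcript (normalized to three housekeeping genes) after 48 h chemical exposure of HepaRG cells; eight concentrations, half-log steps, max 100 uM, 0.5% DMSO vehicle; gain or loss fitted relative to DMSO baseline.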

Read-out in test [7]: Cytochrome P450 4A22 (Homo sapiens) (UniProt Q5TCH4)
The test is described as follows: LTEA_HepaRG_CYP4A22: Life Technologies and Expression Analysis (LTEA) Assay for Cytochrome P450 4A22 (CYP4A22) using HepaRG (AID 2283495). Put shortly: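 qRT-PCR of CYP4A22 mRNA (Fluidigm TaqMan, normalized to three housekeeping genes) after 48 h chemical exposure of HepaRG cells; 8-point half-log series, top 100 uM, 0.5% DMSO vehicle. Bidirectional curve fitting vs DMSO baseline.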

Read-out in test [8]: Cytochrome P450 7A1 (Homo sapiens) (UniProt P22680)
Nature of the test: LTEA_HepaRG_CYP7A1: Life Technologies and Expression Analysis (LTEA) Assay for Cytochrome P450 7A1 (CYP7A1) using HepaRG (AID 2283496). Put shortly:
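Using 0.5% DMSO as vehicle and baseline, chemicals were tested in duplicate over an 8-point range from 100 uM on HepaRG cells for 48 h; qRT-PCR signals were normalised to ACTB, GAPDH and POLR2A.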

Read-out in test [9]: Glutamate-cysteine ligase catalytic (GCLC), GCLC (gene 2729)
The test is described as follows: LTEA_HepaRG_GCLC: Life Technologies and Expression Analysis (LTEA) Assay for Glutamate-cysteine ligase catalytic (GCLC) using HepaRG (AID 2283498). In short, it runs like this: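 HepaRG, 48 h exposure, 8-pt half-log series from 100 uM, 0.5% DMSO vehicle; TaqMan qRT-PCR for GCLC mRNA, housekeeping-normalized; bidirectional curve fit vs DMSO baseline.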

Read-out in test [10]: growth arrest and DNA damage 45 (GADD45G), GADD45G (gene 10912)
The test is described as follows: LTEA_HepaRG_GADD45G: Life Technologies and Expression Analysis (LTEA) Assay for growth arrest and DNA damage 45 (GADD45G) using HepaRG (AID 2283499). Put shortly:
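Differentiated human HepaRG cells in serum-free induction medium were exposed for 48 h to 8 half-log concentrations up to 100 uM in 0.5% DMSO, in duplicate. GADD45G mRNA was measured by TaqMan qRT-PCR, normalised to ACTB, GAPDH and POLR2A, and fitted bidirectionally against DMSO.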

Read-out in test [11]: Glutamate-cysteine ligase regulatory (GCLM), GCLM (gene 2730)
Nature of the test: LTEA_HepaRG_GCLM: Life Technologies and Expression Analysis (LTEA) Assay for Glutamate-cysteine ligase regulatory (GCLM) using HepaRG (AID 2283500). In short, it runs like this: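 In this multiplexed HepaRG gene-expression assay, GCLM mRNA change after 48 h treatment (8 concentrations, max 100 uM) was scored against DMSO by bidirectional curve fitting.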

Read-out in test [12]: Ezrin (EZR), EZR (gene 7430)
The test is described as follows: LTEA_HepaRG_EZR: Life Technologies and Expression Analysis (LTEA) Assay for Ezrin (EZR) using HepaRG (AID 2283491). Put shortly:
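Read-out is EZR transcript level by qRT-PCR, normalized to three housekeeping genes and fitted bidirectionally against the DMSO control. Human HepaRG cells received test chemicals for 48 h at eight half-log concentrations up to 100 uM in 0.5% DMSO.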

Read-out in test [13]: Glutathione S-transferase M3 (GSTM3), GSTM3 (gene 2947)
The test is described as follows: LTEA_HepaRG_GSTM3: Life Technologies and Expression Analysis (LTEA) Assay for Glutathione S-transferase M3 (GSTM3) using HepaRG (AID 2283501). Put shortly: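 Differentiated HepaRG cells in serum-free induction medium were exposed in duplicate for 48 h to 8 half-log concentrations up to 100 uM in 0.5% DMSO. GSTM3 mRNA was measured by TaqMan qRT-PCR, normalized to ACTB/GAPDH/POLR2A, and fitted bidirectionally versus DMSO.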

Read-out in test [14]: Glutathione S-Transferase (GSTA2), GSTA2 (gene 2939)
Nature of the test: LTEA_HepaRG_GSTA2: Life Technologies and Expression Analysis (LTEA) Assay for Glutathione S-Transferase (GSTA2) using HepaRG (AID 2283497). In short, it runs like this:
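qRT-PCR readout of GSTA2 transcript, normalized to three housekeeping genes, fitted bidirectionally against 0.5% DMSO baseline. Differentiated HepaRG cells received compound for 48 h at 8 concentrations (top 100 uM, half-log steps).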

Each structure is given as a SMILES string. The source made the active and inactive calls. Rule for the calls: active = hit-call score of the fitted dose curve at least 0.9, where 1 is the maximum; inactive = score below 0.9.

Cytochrome P450 3A7 (Homo sapiens), sequence (P24462 whole entry, looked up): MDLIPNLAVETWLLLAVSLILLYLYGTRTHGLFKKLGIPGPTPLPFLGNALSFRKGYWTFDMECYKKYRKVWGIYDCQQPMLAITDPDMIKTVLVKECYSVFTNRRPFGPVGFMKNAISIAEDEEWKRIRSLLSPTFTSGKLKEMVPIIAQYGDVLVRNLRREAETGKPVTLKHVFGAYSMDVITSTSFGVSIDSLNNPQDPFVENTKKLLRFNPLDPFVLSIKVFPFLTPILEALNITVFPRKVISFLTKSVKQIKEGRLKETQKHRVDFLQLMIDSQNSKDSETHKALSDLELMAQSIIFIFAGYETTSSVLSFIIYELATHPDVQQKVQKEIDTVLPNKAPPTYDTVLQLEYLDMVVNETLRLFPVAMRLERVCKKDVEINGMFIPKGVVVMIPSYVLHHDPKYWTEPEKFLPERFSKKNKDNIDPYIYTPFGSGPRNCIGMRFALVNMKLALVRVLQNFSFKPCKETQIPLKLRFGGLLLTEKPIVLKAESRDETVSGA
Cytochrome P450 3A4 (Homo sapiens), sequence (P08684 whole entry, looked up): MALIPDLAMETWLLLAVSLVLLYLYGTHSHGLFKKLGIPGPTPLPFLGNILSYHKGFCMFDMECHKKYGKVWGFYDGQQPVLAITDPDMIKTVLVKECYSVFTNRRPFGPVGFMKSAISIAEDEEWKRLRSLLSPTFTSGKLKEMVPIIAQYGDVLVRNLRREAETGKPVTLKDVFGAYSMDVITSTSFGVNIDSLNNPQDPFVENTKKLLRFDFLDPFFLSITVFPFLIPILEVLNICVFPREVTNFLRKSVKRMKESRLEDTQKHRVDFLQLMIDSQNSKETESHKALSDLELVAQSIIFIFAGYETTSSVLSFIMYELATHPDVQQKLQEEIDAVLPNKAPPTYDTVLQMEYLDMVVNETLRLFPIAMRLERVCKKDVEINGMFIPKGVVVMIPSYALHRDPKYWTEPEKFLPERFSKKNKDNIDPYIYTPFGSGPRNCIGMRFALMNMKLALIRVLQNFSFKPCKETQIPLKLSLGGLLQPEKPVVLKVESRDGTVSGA

For orientation: AC50 means the concentration at which the activity in the assay is half-maximal. For `CCOP(=O)(SC(C)CC)N1CCSC1=O` (centres undefined), the result (in the test with CYP2C8 (gene 1558); in test [2]; in test [3]; in [4]; in [5]; in the test with CYP3A5 (gene 1577)) was inactive. The compound was called inactive in test [9], in test [10] and in [11]. Also, the AC50 in the test with CYP2E1 (gene 1571) was 19.1 µM (active); in the test with CYP4A11 (gene 1579), 17 µM (active); in [1], 16.1 µM (active); in [6], 16.1 µM (active); in test [7], 12.6 µM (active); in test [8], 32.3 µM (active).

Consider `CCCSP(=O)(OCC)Oc1ccc(Br)cc1Cl` (centres undefined), for which the outcome (with CYP2C8 (gene 1558); with CYP4A11 (gene 1579); in [1]; in test [2]; in [3]; in test [4]) was inactive. Further, the compound was classed as inactive (in test [12]; in test [5]; with CYP3A5 (gene 1577); in [6]; in test [7]; in test [8]). The call in test [9], in test [10], in test [11] and in [13] was inactive. For the same compound, the AC50 with CYP2E1 (gene 1571) is 40.4 µM (active).

Turning to `COP(=O)(OC)C(O)C(Cl)(Cl)Cl` (centres undefined), the compound was called inactive in [2], in test [3], in test [4], in test [12], in [6] and in test [9]. Besides, the call in [10], in test [11] and in [13] was inactive.

Consider `Nc1nc(N)nc(NC2CC2)n1`, for which the call (in the test with CYP2C8 (gene 1558); with CYP2E1 (gene 1571); with CYP4A11 (gene 1579); in test [1]; in [2]; in test [3]) was inactive. The compound was called inactive (in test [4]; in test [5]; with CYP3A5 (gene 1577); in test [6]; in [7]; in test [8]). The compound was called inactive in [14], in test [9], in test [10], in test [11] and in [13].

Turning to `O=[N+]([O-])c1cc(C(F)(F)F)c(Cl)c([N+](=O)[O-])c1Nc1ncc(C(F)(F)F)cc1Cl`, the AC50 in the test with CYP2C8 (gene 1558) is 26.8 µM (active); with CYP2E1 (gene 1571), 13.1 µM (active); with CYP4A11 (gene 1579) it was 27.6 µM (active); in test [1], 30.2 µM (active); in test [4] it was 90.7 µM (active); in test [5], 23.1 µM (active). For the same compound, the AC50 with CYP3A5 (gene 1577) was 66.7 µM (active); in test [6], 16.4 µM (active); in test [7], 23.1 µM (active); in test [8] it was 23 µM (active); in test [9] it was 69.3 µM (active). Further, the compound was called inactive in [2], in [3], in test [10], in test [11] and in [13].
